The list is a sample of the results.
CYP2C19 activ: human CYP2C19 activators, primary screen, biochemical, luminescence. Cytochrome P450 2C19 (Homo sapiens), P33261. activation factor at 5 µM. recombinant CYP2C19, luciferin-H EGE luminescence; active compounds read high; 0 = fully inhibited enzyme, 1 = untreated enzyme. 96,000 tested, under 10 active;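 active = activation factor of at least 2 at 5 µM in the primary screen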
Target sequence (P33261 whole entry, looked up): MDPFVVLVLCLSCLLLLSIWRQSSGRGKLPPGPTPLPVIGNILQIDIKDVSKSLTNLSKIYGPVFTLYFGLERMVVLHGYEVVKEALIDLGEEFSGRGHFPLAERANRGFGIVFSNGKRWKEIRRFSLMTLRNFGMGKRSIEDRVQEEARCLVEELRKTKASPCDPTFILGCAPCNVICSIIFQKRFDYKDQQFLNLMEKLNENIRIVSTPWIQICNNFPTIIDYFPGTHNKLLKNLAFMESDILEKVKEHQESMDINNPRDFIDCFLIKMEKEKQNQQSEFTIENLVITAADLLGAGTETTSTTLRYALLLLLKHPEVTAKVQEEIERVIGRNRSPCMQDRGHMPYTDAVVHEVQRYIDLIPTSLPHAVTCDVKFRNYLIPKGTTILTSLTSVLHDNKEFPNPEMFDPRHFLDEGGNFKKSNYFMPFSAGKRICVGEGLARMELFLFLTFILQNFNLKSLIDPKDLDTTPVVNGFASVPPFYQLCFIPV
CYP2C9 activ: human CYP2C9 activators, primary screen, biochemical, luminescence; recombinant CYP2C9, luciferin-H conversion; active compounds read high; factor 1 = untreated enzyme, 0 = blocked; AID 1024, 2008; actives 1.4% (n = 96,000); activation factor at 5 µM; Cytochrome P450 2C9 (Homo sapiens), P11712;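 active = activation factor of 2 or more for CYP2C9 at a 5 µM dose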
PLAP act: PLAP enzyme activators, biochemical, luminescence, HTS; Alkaline phosphatase, placental type (Homo sapiens), P05187; purified PLAP enzyme, luminescent substrate read-out; active compounds read high; activation fold at 20 µM; actives 1.2% (n = 96,000); AID 696, 2007; in the data active = activation fold above about 2
CYP2C19 inh: blockers of cytochrome P450 2C19 activity – biochemical, luminescence, ADME assay, primary screen; actives 21% (n = 96,000); CYP2C19 Supersomes, luciferin-H EGE luminescence, 30 min; inhibition, % at 5 µM; P33261; AID 778, 2007;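 active = CYP2C19 inhibition above a set limit at 5 µM in the primary screen, cut at about 50% in these data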
CYP2C9 inh: blockers of cytochrome P450 2C9 activity – biochemical, luminescence, ADME assay, primary screen | P11712 | CYP2C9 Supersomes, luciferin-H conversion | inhibition, % at 5 µM | actives 20% (n = 96,000);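 active = blocking of liver enzyme CYP2C9 beyond about 50% at 5 µM, limit read from the data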
A number is an active result; . = inactive.

SMILES | CYP2C19 activ | CYP2C9 activ | PLAP act | CYP2C19 inh | CYP2C9 inh
CCN1CNC(=S)N(c2cc(C)ccc2C)C1 | . | . | . | . | .
O=C(NCCc1nc2ccccc2[nH]1)c1ccco1 | . | . | . | 55 | .
O=C(Nc1ccccc1)N1CCC(C(=O)N(Cc2ccco2)Cc2cccs2)CC1 | . | . | . | . | .
COC(=O)c1ccc(-c2nc(-c3cccs3)no2)cc1 | . | . | . | 91 | .
Cc1ccc(C)c(S(=O)(=O)NCc2ccc(C(=O)N3CCC(Cc4ccccc4)CC3)cc2)c1 | . | . | . | . | .
Cc1ccc(C(CC(=O)N2CCOCC2)c2ccco2)cc1 (stereo unspecified) | . | . | . | 83.8 | .
CCC1(c2ccccc2)NC(=O)N(CC(=O)Nc2ccc3c(c2)OCO3)C1=O (stereo unspecified) | . | . | . | . | .
CCOc1ccc(-c2nc(CSc3nnc(C)s3)cs2)cc1OC | . | . | 2.1 | . | .
COc1cc(N/C=C(\C(C)=O)c2ccccc2)cc(OC)c1 | . | . | . | 72 | 86
O=C(NCc1ccccn1)c1coc(=O)c(Br)c1 | . | . | . | . | .
COc1ccc2c(c1)c1ncn(Cc3ccco3)c(=O)c1n2C | . | . | . | 75.0 | 71.8
Cc1ccc(OC(=O)C(F)(F)F)c2c1NCCC2 | . | . | . | . | .
COc1ccc(OC(C)C(=O)Nc2cccc(OC)c2)cc1 (stereo unspecified) | . | . | . | 87 | 75
COCN(C#N)c1nc(OC)nc(OC)n1 | . | . | . | . | .
CCOCCn1c(SCc2cccc(C)c2)nc2c1c(=O)[nH]c(=O)n2C | . | . | . | . | .
CCOc1ccc(C(CCc2ccccc2)NC(=O)c2ccccc2OC)cc1OCC (stereo unspecified) | . | . | . | 64 | 85
CC(C)CNC(=S)NC1CCCC1 | . | . | . | . | .
C/C(=N\O)C(=O)NCc1ccncc1 | . | . | . | . | .
CCCCOc1cccc(C(=O)N(Cc2cccs2)C2CCS(=O)(=O)C2)c1 (stereo unspecified) | . | . | . | . | .
Cc1sc2ncnc(NCCCO)c2c1C | . | . | . | . | .
O=C(c1ccc(S(=O)(=O)Nc2ccc(F)cc2)cc1)N1CCN(C(=O)c2ccco2)CC1 | . | . | . | . | 75.0
CSc1nc2ccccc2n1Cc1cccc(F)c1 | . | . | . | . | .
CCCC(=O)Nc1ccc(C(=O)NNC(=O)COc2ccc(Br)c(C)c2)cc1 | . | . | . | . | .
CCSc1nc2sc3c(c2c(=O)n1CC)CC(C)(C)OC3 | . | . | . | . | .
COc1ccc(C2N=C(c3ccccc3)C(C)(C)N2O)cc1 (stereo unspecified) | . | . | . | 83 | .
SMILES | CYP2C19 activ | CYP2C9 activ | PLAP act | CYP2C19 inh | CYP2C9 inh
Cc1ccccc1Cn1cnc2c(NS(C)(=O)=O)c(C)c(C)cc21 | . | . | . | . | .
CN(C)C(=O)c1cn(-c2ccccc2)nc1-c1cccs1 | . | . | . | . | .
Cc1ccc(-c2nn(C)c(=O)c3ccccc23)cc1CNC(=O)Cn1nc(-c2ccccc2)c2ccccc2c1=O | . | . | . | . | .
CC(=Nc1ccccc1C)C1=C(O)CSC1=O | . | . | . | 75.3 | .
Cc1ccc(NC(=O)CN2C(=O)N/C(=C/c3ccco3)C2=O)cc1 | . | . | . | . | .
CN(c1ccc(C(=O)N2CCN(Cc3ccc4c(c3)OCO4)CC2)cc1)S(=O)(=O)c1ccccc1 | . | . | . | 79 | 94
Cc1cc(C)cc(OCC(=O)NNC(=O)c2ccoc2C)c1 | . | . | . | . | .
CCOC(=O)N1CCN(Cc2c(F)cccc2Cl)CC1 | . | . | . | . | .
CC1CC(C)CN(C(=O)Cn2c(=O)n(CCCCC(=O)NCc3ccco3)c(=O)c3ccccc32)C1 (stereo unspecified) | . | . | . | . | 79
CCOC(=O)c1sc(NC(=O)c2cc(-c3ccccc3C)nc3ccccc23)c(C#N)c1C | . | . | . | . | 55
COc1ccnc(NCc2cccnc2)c1C#N | . | . | . | . | .

High-throughput results as filed in PubChem BioAssay.
